# LASV entry inh = Lassa virus entry inhibition; Lassa virus pseudotype entry inhibition, cell reporter; Potency, µM (doses to about 37.9 µM), for the others: at the top dose activity change, negative = inhibition, actives largely listed as inhibitors; 1.2% of 300,000 active; calls by dose curve; tested in HEK293 cells; further: potency means the concentration at half of the fitted maximal effect; nearly all actives have a fitted effect of over 50% in size
# HCMV antiviral = inhibitors of human cytomegalovirus; HFF cells, HCMV-luciferase reporter, 72 h; hits give low values; activity change, negative = inhibition, % at 57.5 µM; 4.5% of 410,000 active; AID 1259415; in the data active means activity change below about -60%; inconclusive means no clear call, values can overlap the other calls; inactive means above about -39%
#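 After 16 h attachment at 37C, HFF cells received test compound and HCMV-luciferase (1 PFU/cell); reporter luminescence read 72 h later, data normalized against buffer-only and known inhibitor Salinomycin.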
# VACV Venus inh = vaccinia inhibition (Venus reporter); Vaccinia virus Venus reporter expression, fluorescence; Potency, µM (titrated, usually from 36.5 µM), for inactives: at the top dose activity change, negative = inhibition, most hits filed as inhibitors; 0.46% of 330,000 active; AID 720580; calls by dose curve; tested in A549 cells; further: potency means the concentration at half of the fitted maximal effect; nearly all actives have a fitted effect of over 30% in size
# FMDV inh = blocks foot and mouth disease virus | 1.2% of 410,000 active | AID 1159524 | FMDV antiviral cell-based qHTS | Potency, µM (doses to about 57.9 µM), without a hit: at the highest dose activity change, negative = inhibition, most hits filed as inhibitors; calls by dose curve; tested in HEK293T cells; further: read-out not given here; potency means the concentration at half of the fitted maximal effect; nearly all actives have a fitted effect of over 45% in size
# Marburg entry inh = blocks Marburg virus binding to or entry into cells. Marburg virus pseudotyped entry inhibition, cell reporter. Potency, µM (series often up to 37.8 µM), for the others: at the highest dose activity change, negative = inhibition, actives largely listed as inhibitors. 1.8% of 300,000 active. AID 540276; calls by dose curve; tested in HEK293 cells; further: potency means the concentration at half of the fitted maximal effect
# VACV mCherry inh = inhibitors of vaccinia virus infection (mCherry reporter signal). Vaccinia virus mCherry reporter infection, fluorescence. Potency, µM (series often up to 36.5 µM), for the others: at the top dose activity change, negative = inhibition, hits mostly inhibitors. 0.63% of 310,000 active; calls by dose curve; tested in A549 cells; further: potency means the concentration at half of the fitted maximal effect; nearly all actives have a fitted effect of over 35% in size
# Numbers without * were called inactive; i = inactive; ? = inconclusive; / = no result given; + = active, no number; ! = a repeat was not active; [ ] = another dose, or the depositor's remark. Most compounds without a hit are left out; they make up all but 6.5% or so of the library. On the % scale 0 is the no-effect control and ±100 the full control effect.
SMILES,LASV entry inh,HCMV antiviral,VACV Venus inh,FMDV inh,Marburg entry inh,VACV mCherry inh
Cc1sc2ncnc(N3CCN(S(=O)(=O)c4ccc(Br)cc4)CC3)c2c1C,-15.0%,1.2,-13.9%,?,3.5%,i
CC(C)n1ncc2c(C(=O)Nc3cccc(C#N)c3)cc(C3CC3)nc21,/,-90.9*,/,?,/,/
Cc1cccc(N2CCN(C(=O)C3CCN(c4ncnc5c4nc4n5CCCCC4)CC3)CC2)c1C,?,-76.5*!,?,20µM*,/,-26.0%
CC(C)(C)NCC(O)(c1ccc(Cl)cc1)c1ccc(Cl)cc1,?,/,0.3%,-23.8%,3.16µM*,?
Cc1ccc(S(=O)(=O)N2CCN(C(=O)C3CCN(c4ncnc5sc(C)c(C)c45)CC3)CC2)c(C)c1,/,-80.2*,/,20µM*,/,/
Cc1cccc(CNC(=O)c2cccc(NC(=O)N3CCSc4ncccc43)c2)c1,5.9%[46.1 µM],+,-9.8%,0.0%,/,-6.6%
Cc1ccc2[nH]c(=O)c(C(c3nnnn3C3CCCC3)N3CCCc4ccccc43)cc2c1 (centres undefined),?,132.7,/,5.1%,5.8µM*,/
CC(C)=C1SC(N2CCN(c3ccc(Cl)cc3)CC2)=NC1=O,-2.8%,-75.1*,-15.0%,-14.1%,?,-23.0%
COc1cccc(N2CCN(c3ncnc4c3nc3n4CCCCC3)CC2)c1,?,-99.3*,?,11.2µM*,/,?
CCOC(=O)c1c(CN2CCOCC2)n(-c2ccccc2)c2cc(Br)c(OC)cc12,9.2µM*,18.3,/,-27.0%,?,/
Cc1cccc(Nc2nc3c(S(=O)(=O)c4ccccc4)nnn3c3ccccc23)c1,-1.0%,31.6,3.3%,-27.1%,6.7%,i
COCCN(Cc1ccccc1)C(=S)Nc1ccc(OC(F)F)cc1,16.4µM*,?,8.3%,23.4%,?,-9.4%
CCc1ccc(S(=O)(=O)c2nnn3c2nc(NCCc2ccccc2)c2sccc23)cc1,?,-80.8*,-25.8%,8.9%,/,-28.8%
O=C(Nc1ccc([N+](=O)[O-])cc1)C(=O)Nc1cccc(C(=O)O)c1,/,0.0,/,10µM*,/,/
O=C(COc1ccc2ccc(=O)oc2c1)Nc1cccc(S(=O)(=O)N2CCCCC2)c1,5.5%,38.1,-7.3%,14.1µM*,-7.2%,-24.1%
CCN(CC)C(=O)CSc1nc(-c2ccccc2)cc(-c2ccc(OC)cc2)c1C#N,10.0%[46.1 µM],-64.7*,-5.1%,2.5%,9.3%[46.1 µM],-8.5%
COc1ccc(Cn2c(=O)n(Cc3ccco3)c(=N)c3c4c(sc32)COC(C)(C)C4)cc1,?,-24.5,?,-22.9%,-20.3%,/
COc1cccc(C2=C(C(C)=O)Sc3nnc(C4CCCCC4)n3N2C(C)=O)c1,?,-73.3*,?,0.0%,/,?
O=C(NCCCN1CCOCC1)C(=O)N/N=C/c1ccccc1Cl,/,1.9,/,20.8%,/,/
O=C(NCc1ccccc1F)C(=O)NCC(c1cccs1)S(=O)(=O)c1cccs1 (centres undefined),-10.0%[46.1 µM],-10.6,-6.8%,-5.7%,/,-12.9%
COC(=O)N/N=C/c1cc(N=Nc2ccccc2Cl)ccc1O,/,28.6,-18.4%[7.34 µM],-8.4%,/,-4.5%[7.34 µM]
COc1ccc(NS(=O)(=O)c2cc(N/C(=N\S(=O)(=O)c3ccccc3)c3ccc(F)cc3)ccc2Cl)cc1,?,-30.0,?,37.7%,11.6µM*,-21.3%
COc1ccc(C(C)N(C)Cc2nc(N3CCN(C(=O)c4ccco4)CC3)c3ccccc3n2)cc1 (centres undefined),/,/,-0.4%,6.6%,/,1.8%
Oc1ccc(O)c2c1C1(Cl)C(Cl)=C(Cl)C2(Cl)C1(Cl)Cl,0.5%[46.1 µM],-64.5*,-18.2%,?,?,?
O=C(Cn1ncc2c3ccccc3n(Cc3cccc(Cl)c3)c2c1=O)N1CCCCC1,-28.3%[46.1 µM],-11.2,-12.3%,-19.8%,?,-18.1%
SMILES,LASV entry inh,HCMV antiviral,VACV Venus inh,FMDV inh,Marburg entry inh,VACV mCherry inh
COc1ccc(NS(=O)(=O)c2ccc(C(=O)N3CCN(Cc4ccccc4)CC3)cc2)cc1,/,-31.3,-26.3%,?,/,-21.6%
OC(COCCOc1ccc(Br)cc1)CN1CCN(Cc2ccccc2)CC1 (centres undefined),?,-100.6*,-26.6%,?,?,?
COc1cc2c3c(c1)C(C)=CC(C)(C)N3C(=O)C2=O,2.5%,-84.6*,-0.3%,29.8%,?,-22.1%
C=CCc1ccccc1OCC(O)CN1CCN(c2ccccc2)CC1 (centres undefined),9.8%[46.1 µM],-30.7,-4.7%,-12.7%,/,-13.4%
Cc1cccnc1C(NC(=O)C1CCN(Cc2ccc(Cl)cc2)CC1)c1ccc(F)cc1 (centres undefined),/,13.7,-19.5%,-22.5%,/,-29.0%
CC1(C)C[C@H](n2[nH]c(=O)c3c2NC(=O)CS[C@@H]3c2ccccc2)CCO1,/,/,/,/,13.9%,/
Cc1ccc(C)n1-c1nn(S(=O)(=O)c2ccccc2)c2cccc(F)c12,-8.9%[46.1 µM],-32.2,5.5%,-24.4%,?,-10.0%
O=C(NCCc1csc(-c2ccccc2)n1)c1c(F)cccc1Cl,?,-69.6*,-4.9%,12.7%,5.6%[46.1 µM],-10.2%
CCCc1ccc(NC(=O)C2CCN(c3cnccn3)CC2)cc1,1.3%[46.1 µM],-64.0*!,-22.1%,-15.7%,1.1%[46.1 µM],-0.4%
CN(C)c1ccnc(-c2ccccc2C(F)(F)F)n1,/,/,-17.7%,-1.8%,/,-14.9%
C=C1C(=O)[C@]23C[C@H]1CCC2[C@@]1(C)C(C[C@@H]3O)[C@](C)(C(=O)OC)CC[C@@H]1OC(C)=O (some centres undefined),/,-101.5*,1.78µM*,8.91µM*,/,3.16µM*
Cc1cc(S(=O)(=O)Nc2ccc(C(=O)NCc3ccncc3)cc2)ccc1F,1.0%,-16.9,-22.2%,13.0%,12.8%,-3.8%
CC1(C(=O)Nc2cccc(-n3cnnn3)c2)Cc2ccccc2C(=O)O1 (centres undefined),0.2%,-21.7,-18.4%,-12.9%,22.2%,i
O=C(NCC(c1ccco1)S(=O)(=O)c1cccs1)c1ccc(Cl)cc1 (centres undefined),-4.3%[46.1 µM],-13.6,-7.9%,-15.3%,/,-12.1%
Cc1cccc(Cn2cc(/C=C/[N+](=O)[O-])c3ccccc32)c1,?,-98.9*,/,?,?,/
CC(C)CC(Nc1ncnc2scc(-c3ccccc3)c12)C(=O)O (centres undefined),/,30.2,/,-2.2%,/,/
Cc1occc1C(=O)Nc1cccc(-c2nc(CNC(=O)c3cc(-c4ccccc4)n[nH]3)c(C)o2)c1,/,/,-22.7%,-0.6%,/,-24.0%
